# Assay results published in PubChem BioAssay.
# Activity calls are given as the source filed them.
# Columns and labels:
# [1] = tested on: PRMT1 (protein arginine N-methyltransferase 1); experiment: PRMT1 binders on small-molecule microarrays, primary screen, biochemical, small-molecule microarray, 635 nm fluorescence (AID 1088); settings: small-molecule microarray binding, higher = more signal;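 further: binding of Prmt1 protein to compounds spotted on small-molecule microarray slides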
# [2] = yeast growth modulation, basal conditions, primary screen, YJM789 clinical isolate, OD600, 24 h (AID 1089);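 further: growth of clinical yeast isolate S. cerevisiae YJM 789 seeded 1000 cells per well; test concentration not given here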; settings: S. cerevisiae YJM789 growth, higher = more signal, called active from +8 up or from −8 down
# [3] = fission yeast growth modulation, primary screen, strain 972, OD600, 24 h, no modulator (AID 1090);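 further: basal condition with compound alone and no growth modifier present; test concentration not given here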; settings: S. pombe 972 growth, higher = more signal, called active from +8 up or from −8 down
# [4] = S. cerevisiae growth modulation with rapamycin, primary screen, strain BY4716, OD600, 96 h (AID 1091); settings: higher = more signal, called active from +8 up or from −8 down; further: test concentration not given here
# [5] = target: Torsin-1A-interacting protein 2 (Homo sapiens) (UniProt Q8NFQ8); experiment: LULL1 binders on small-molecule microarray, primary screen, cell lysate, human LULL1 lysate, 635/667 nm fluorescence (AID 1092); settings: hLULL1 lysate binding, 635 nm fluorescence, higher = more signal;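 further: probe is lysate of COS7 cells overexpressing human LULL1; score merges per-feature 667 nm fluorescence with signal-to-noise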
# [6] = E. coli growth modulation, two-sided OD650, primary screen, E. coli filamentation project, strain DRC41, 24 h (AID 1093); settings: OD650, 24 h, higher = more signal, called active from +8 up or from −8 down;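 further: MC1000 strain lacking acrAB efflux and sulA so SOS filamentation is blocked; test concentration not given here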
# [7] = small-molecule microarray binders of probe aLefty2, primary screen, biochemical, biotinylated probe, 635/667 nm fluorescence (AID 1094); settings: higher = more signal;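 further: score merges spot fluorescence near 667 nm with spot signal-to-noise ratio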
# [8] = tested on: Noggin (protein binding on small-molecule microarray); experiment: Noggin binders on small-molecule microarray, primary screen, biochemical, 635/667 nm fluorescence (AID 1095); settings: 635 nm fluorescence, higher = more signal;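 further: score merges 667 nm feature fluorescence with signal to noise over triplicate slides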
# [9] = target: Neurogenic locus notch homolog protein 3 (Homo sapiens) (UniProt Q9UM47); experiment: NOTCH3 binders on small-molecule microarray, primary screen, biochemical, 635/667 nm fluorescence (AID 1096); settings: NOTCH3 binding, 635 nm fluorescence, higher = more signal
# [10] = small-molecule microarray binders of probe aEGFR, primary screen, biochemical, biotinylated probe, 635/667 nm fluorescence (AID 1097); settings: higher = more signal;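 further: probe is a biotinylated anti-EGFR antibody binding compounds printed on slides; score combines fluorescence near 667 nm and signal to noise of each spot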
# [11] = tested on: Plasmodium falciparum Sir2 (PF13_0152, Sir2A); experiment: pfSir2 binders on small-molecule microarrays, primary screen, biochemical, small-molecule microarray, 635 nm fluorescence (AID 1098); settings: small-molecule microarray binding, fluorescence 635 nm; higher = more signal;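 further: score merges spot fluorescence intensity with its signal-to-noise ratio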
# [12] = small-molecule microarray binders of probe aDKK1, primary screen, biochemical, biotinylated probe, 635/667 nm fluorescence (AID 1099); settings: higher = more signal;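 further: score merges 667nm spot fluorescence with signal to noise across triplicate slides; reference of the scale not given here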
# [13] = small-molecule microarray binders of probe aCHRDL2, primary screen, biochemical, biotinylated probe, 635/667 nm fluorescence (AID 1100); settings: higher = more signal
# [14] = splicing luciferase reporter signal modulators, primary screen, spliceosome inhibition project, cell-based, HEK293, splice +/- reporter (AID 1101); settings: luminescence, 24 h, higher = more signal, called active from +8 up or from −8 down;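 further: HEK293 cells carrying a splicing-competent luciferase reporter gene; test concentration not given here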
# [15] = target: Fibroblast growth factor 10 (Homo sapiens) (UniProt O15520); experiment: FGF10 binders on small-molecule microarrays, primary screen, biochemical, small-molecule microarray, 635 nm fluorescence (AID 1102); settings: FGF10 binding, fluorescence 635 nm, higher = more signal
# [16] = tested on: glycogen synthase kinase-3 (GSK3A per assay name; protocol says GSK3B); experiment: GSK3 binders on small-molecule microarrays, primary screen, biochemical, small-molecule microarray, 635 nm fluorescence, GSK3A (AID 1103); settings: small-molecule microarray binding, fluorescence 635 nm; higher = more signal; further: the record names both GSK3A and GSK3B
# [17] = target: Epidermal growth factor receptor (Homo sapiens) (UniProt P00533); experiment: EGFR binders on small-molecule microarrays, primary screen, biochemical, small-molecule microarray, 635 nm fluorescence (AID 1104); settings: EGFR binding, higher = more signal;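 further: score merges 667 nm emission intensity with spot signal to noise over triplicate slides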
# [18] = target: Follistatin-related protein 3 (Homo sapiens) (UniProt O95633); experiment: FSTL3 binders on small-molecule microarrays, primary screen, biochemical, small-molecule microarray, 635 nm fluorescence (AID 1105); settings: FSTL3 binding, higher = more signal;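 further: score merges emission near 667 nm and signal to noise per printed spot across three slides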
# [19] = target: Dickkopf-related protein 1 (Homo sapiens) (UniProt O94907); experiment: DKK1 binders on small-molecule microarrays, primary screen, biochemical, small-molecule microarray, 635 nm fluorescence scan (AID 1106); settings: DKK1 binding, higher = more signal;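 further: score merges emission near 667 nm with signal to noise over three replicate slides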
# [20] = tested on: Inhibin beta A chain (activin A); experiment: INHBA (activin A) binders on microarrays, primary screen, biochemical, small-molecule microarray, 635 nm fluorescence scan (AID 1107); settings: small-molecule microarray binding, higher = more signal;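 further: mouse activin A protein probed at 4.33 µg/mL on printed slides; score merges bound-protein fluorescence near 667 nm with spot signal-to-noise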
# Sequence of Torsin-1A-interacting protein 2 (Homo sapiens) (Q8NFQ8 whole entry, looked up): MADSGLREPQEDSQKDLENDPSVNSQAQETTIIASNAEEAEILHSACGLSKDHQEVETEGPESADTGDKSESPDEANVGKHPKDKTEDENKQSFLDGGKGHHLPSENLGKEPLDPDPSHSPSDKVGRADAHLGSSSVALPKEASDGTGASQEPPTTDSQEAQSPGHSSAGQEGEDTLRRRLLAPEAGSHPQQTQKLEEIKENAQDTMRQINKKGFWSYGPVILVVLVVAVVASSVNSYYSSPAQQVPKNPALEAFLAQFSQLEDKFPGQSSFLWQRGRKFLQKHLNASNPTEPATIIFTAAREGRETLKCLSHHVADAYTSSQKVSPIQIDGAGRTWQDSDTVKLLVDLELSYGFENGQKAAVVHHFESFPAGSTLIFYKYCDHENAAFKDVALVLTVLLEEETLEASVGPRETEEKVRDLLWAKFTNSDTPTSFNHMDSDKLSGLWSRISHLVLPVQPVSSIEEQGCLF
# Sequence of Dickkopf-related protein 1 (Homo sapiens) (O94907 whole entry, looked up): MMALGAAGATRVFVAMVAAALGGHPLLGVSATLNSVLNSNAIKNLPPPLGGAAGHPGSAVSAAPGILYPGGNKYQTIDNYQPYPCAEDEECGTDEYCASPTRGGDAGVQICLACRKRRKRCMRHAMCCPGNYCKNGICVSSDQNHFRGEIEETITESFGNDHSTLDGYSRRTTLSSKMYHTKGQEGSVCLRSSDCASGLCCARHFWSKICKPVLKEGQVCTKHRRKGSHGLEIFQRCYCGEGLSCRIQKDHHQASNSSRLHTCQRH
# Sequence of Neurogenic locus notch homolog protein 3 (Homo sapiens) (Q9UM47 whole entry, looked up): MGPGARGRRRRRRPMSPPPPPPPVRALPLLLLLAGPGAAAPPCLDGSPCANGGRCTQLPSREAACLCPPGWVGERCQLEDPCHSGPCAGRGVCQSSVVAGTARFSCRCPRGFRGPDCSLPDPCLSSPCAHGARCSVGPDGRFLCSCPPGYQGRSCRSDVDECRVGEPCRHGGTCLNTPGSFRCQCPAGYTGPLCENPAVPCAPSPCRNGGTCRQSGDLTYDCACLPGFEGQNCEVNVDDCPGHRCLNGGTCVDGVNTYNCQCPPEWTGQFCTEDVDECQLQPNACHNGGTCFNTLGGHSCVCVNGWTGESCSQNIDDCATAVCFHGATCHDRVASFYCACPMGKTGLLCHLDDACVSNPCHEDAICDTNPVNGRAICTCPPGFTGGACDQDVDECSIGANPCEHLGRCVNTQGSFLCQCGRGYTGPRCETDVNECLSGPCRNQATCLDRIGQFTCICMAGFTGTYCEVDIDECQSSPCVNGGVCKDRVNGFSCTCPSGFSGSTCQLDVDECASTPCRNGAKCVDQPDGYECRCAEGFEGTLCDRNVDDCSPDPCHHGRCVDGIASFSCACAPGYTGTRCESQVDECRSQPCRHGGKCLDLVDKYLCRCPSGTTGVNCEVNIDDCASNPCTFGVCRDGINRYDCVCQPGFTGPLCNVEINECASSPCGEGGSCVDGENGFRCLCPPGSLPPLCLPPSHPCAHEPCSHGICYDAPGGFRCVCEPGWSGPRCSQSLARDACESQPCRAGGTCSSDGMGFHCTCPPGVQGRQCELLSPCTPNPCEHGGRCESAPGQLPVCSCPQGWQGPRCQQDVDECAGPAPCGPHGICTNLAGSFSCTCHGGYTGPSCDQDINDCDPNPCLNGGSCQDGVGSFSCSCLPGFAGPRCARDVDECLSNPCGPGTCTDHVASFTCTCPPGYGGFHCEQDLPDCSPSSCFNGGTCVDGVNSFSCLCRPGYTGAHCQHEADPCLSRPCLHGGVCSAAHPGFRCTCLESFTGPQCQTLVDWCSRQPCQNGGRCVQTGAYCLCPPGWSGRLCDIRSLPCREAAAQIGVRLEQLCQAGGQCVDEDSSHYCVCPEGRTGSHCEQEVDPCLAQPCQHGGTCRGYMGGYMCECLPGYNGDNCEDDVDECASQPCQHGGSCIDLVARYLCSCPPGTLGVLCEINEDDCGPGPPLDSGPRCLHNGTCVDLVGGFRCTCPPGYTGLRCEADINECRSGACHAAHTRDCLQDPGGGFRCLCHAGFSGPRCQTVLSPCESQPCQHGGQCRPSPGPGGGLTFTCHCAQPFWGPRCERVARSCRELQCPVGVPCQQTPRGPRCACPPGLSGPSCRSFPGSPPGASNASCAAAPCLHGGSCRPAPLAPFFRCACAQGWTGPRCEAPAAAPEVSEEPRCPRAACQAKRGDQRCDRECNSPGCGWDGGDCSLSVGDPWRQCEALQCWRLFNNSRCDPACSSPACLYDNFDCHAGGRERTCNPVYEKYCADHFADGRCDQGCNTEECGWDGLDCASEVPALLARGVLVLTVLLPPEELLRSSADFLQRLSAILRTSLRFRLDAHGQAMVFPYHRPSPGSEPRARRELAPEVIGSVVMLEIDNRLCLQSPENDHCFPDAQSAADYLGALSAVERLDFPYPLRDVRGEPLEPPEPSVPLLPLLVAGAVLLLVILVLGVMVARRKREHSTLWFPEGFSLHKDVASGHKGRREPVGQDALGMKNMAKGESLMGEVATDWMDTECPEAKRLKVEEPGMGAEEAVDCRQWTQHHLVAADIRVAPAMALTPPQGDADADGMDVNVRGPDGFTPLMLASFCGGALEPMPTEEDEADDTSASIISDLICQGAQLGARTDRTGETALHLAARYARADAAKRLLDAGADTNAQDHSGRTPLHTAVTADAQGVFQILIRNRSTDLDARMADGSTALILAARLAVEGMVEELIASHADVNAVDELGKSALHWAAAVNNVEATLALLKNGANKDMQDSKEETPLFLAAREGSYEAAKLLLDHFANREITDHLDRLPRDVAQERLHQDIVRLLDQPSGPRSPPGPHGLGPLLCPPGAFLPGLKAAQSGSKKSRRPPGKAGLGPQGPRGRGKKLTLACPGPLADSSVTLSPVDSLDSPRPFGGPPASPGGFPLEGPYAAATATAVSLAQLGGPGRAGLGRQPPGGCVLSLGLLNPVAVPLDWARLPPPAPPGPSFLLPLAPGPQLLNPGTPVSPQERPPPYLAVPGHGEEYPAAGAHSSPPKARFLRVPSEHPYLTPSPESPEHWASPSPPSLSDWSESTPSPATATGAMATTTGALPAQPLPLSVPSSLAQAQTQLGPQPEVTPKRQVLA
# Sequence of Fibroblast growth factor 10 (Homo sapiens) (O15520 whole entry, looked up): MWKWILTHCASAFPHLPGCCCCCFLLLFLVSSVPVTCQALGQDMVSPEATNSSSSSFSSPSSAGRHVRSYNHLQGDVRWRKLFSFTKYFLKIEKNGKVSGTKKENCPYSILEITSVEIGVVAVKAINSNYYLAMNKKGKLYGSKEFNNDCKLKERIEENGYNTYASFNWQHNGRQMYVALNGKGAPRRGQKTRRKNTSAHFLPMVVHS
# Sequence of Follistatin-related protein 3 (Homo sapiens) (O95633 whole entry, looked up): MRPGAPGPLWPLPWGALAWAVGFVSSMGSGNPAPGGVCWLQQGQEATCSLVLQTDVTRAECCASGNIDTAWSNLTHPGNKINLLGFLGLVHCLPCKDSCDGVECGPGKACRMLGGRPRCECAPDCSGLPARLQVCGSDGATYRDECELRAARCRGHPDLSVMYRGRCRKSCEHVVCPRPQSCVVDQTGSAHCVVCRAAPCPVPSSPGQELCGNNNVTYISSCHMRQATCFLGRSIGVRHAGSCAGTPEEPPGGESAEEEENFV
# Sequence of Epidermal growth factor receptor (Homo sapiens) (P00533 whole entry, looked up): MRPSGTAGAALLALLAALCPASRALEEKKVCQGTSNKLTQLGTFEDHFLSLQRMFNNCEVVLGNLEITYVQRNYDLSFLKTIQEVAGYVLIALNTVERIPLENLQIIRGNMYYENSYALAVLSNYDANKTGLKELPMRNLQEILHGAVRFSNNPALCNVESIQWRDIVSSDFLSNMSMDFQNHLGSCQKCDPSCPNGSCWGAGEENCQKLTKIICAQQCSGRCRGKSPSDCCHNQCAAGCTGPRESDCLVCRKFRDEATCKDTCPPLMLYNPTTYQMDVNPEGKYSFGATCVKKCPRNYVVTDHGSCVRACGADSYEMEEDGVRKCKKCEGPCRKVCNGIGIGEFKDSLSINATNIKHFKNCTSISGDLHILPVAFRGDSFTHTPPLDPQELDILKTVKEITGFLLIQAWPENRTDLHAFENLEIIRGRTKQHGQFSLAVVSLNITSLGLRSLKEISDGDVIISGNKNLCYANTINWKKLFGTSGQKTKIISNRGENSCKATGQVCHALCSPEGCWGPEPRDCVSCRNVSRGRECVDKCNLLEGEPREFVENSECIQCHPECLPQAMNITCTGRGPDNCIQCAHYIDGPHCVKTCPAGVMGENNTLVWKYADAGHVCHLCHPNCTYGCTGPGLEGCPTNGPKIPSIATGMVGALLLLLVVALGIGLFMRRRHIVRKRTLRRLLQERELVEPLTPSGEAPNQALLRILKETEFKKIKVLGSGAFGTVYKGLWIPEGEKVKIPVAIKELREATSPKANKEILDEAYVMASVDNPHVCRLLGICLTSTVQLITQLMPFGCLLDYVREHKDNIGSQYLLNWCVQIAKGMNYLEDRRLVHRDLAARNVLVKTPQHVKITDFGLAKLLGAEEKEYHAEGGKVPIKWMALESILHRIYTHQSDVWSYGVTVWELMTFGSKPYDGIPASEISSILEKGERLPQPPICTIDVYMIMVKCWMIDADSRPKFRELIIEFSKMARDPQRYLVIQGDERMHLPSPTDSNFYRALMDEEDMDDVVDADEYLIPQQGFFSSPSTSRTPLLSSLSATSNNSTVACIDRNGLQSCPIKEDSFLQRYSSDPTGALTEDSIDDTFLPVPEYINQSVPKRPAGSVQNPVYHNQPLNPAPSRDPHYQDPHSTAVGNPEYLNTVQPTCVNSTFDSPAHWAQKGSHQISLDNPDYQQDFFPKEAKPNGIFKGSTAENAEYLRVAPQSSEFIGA
structure (smiles),measurement,setting,value
COC(=O)[C@]1(CCC(=O)OC(C)(C)C)N=C(c2ccc(OCCCO)cc2)O[C@@H]1c1ccccc1N=[N+]=[N-],composite z-score,[1],1.42
same,z-score,[2],1.15 (inactive)
same,z-score,[3],-0.491 (inactive)
same,z-score,[4],33.8 (active)
same,composite z-score,[5],2.08
same,z-score,[6],0.217 (inactive)
same,composite z-score,[7],0.0664
same,composite z-score,[8],0.677
same,composite z-score,[9],0.361
same,composite z-score,[10],-0.127
same,composite z-score,[11],0.911
same,composite z-score,[12],0.254
same,composite z-score,[13],0.855
same,z-score,[14],-0.229 (inactive)
same,composite z-score,[15],0.49
same,composite z-score,[16],-0.107
same,composite z-score,[17],-0.287
same,composite z-score,[18],0.168
same,composite z-score,[19],-0.281
same,composite z-score,[20],0.809
C=CCOC(=O)[C@@H]1[C@H]2C(=O)O[C@H](c3ccccc3)[C@H](c3ccccc3)N2[C@H](c2ccc(OCCOC(=O)[C@H]3C[C@H]4C(=O)N[C@@H](CCCCN(C)C)C(=O)N4[C@H]3c3ccc(O)cc3)cc2)[C@@]12C(=O)Nc1ccc(I)cc12,composite z-score,[1],1.53
same,z-score,[2],1.16 (inactive)
same,z-score,[3],-2.52 (inactive)
same,z-score,[4],1.35 (inactive)
same,composite z-score,[5],2.68
same,z-score,[6],-1.27 (inactive)
same,composite z-score,[7],-0.0686
same,composite z-score,[8],1.93
same,composite z-score,[9],1.1
same,composite z-score,[10],-0.0487
same,composite z-score,[11],1.52
same,composite z-score,[12],0.0904
same,composite z-score,[13],-0.13
same,z-score,[14],0.676 (inactive)
same,composite z-score,[15],0.88
same,composite z-score,[16],1.33
same,composite z-score,[17],0.989
same,composite z-score,[18],1.42
same,composite z-score,[19],1.15
same,composite z-score,[20],0.291
C#CCN1[C@@H](Cc2ccccc2)C(=O)O[C@H](Cc2ccccc2)[C@@H]1/C=C/C1CC1,composite z-score,[1],-0.101
same,z-score,[2],0.295 (inactive)
same,z-score,[3],-0.361 (inactive)
same,z-score,[4],0.148 (inactive)
same,composite z-score,[5],1.14
same,z-score,[6],0.855 (inactive)
same,composite z-score,[7],-0.185
same,composite z-score,[8],0.33
same,composite z-score,[9],0.246
same,composite z-score,[10],-0.0422
same,composite z-score,[11],0.345
same,composite z-score,[12],-0.251
same,composite z-score,[13],-0.505
same,z-score,[14],-0.29 (inactive)
same,composite z-score,[15],0.209
same,composite z-score,[16],0.524
same,composite z-score,[17],-0.333
same,composite z-score,[18],0.22
same,composite z-score,[19],0.156
same,composite z-score,[20],0.781
O=C1NC(=O)C2C1C=CC(C(O)c1ccc([N+](=O)[O-])cc1)N2Nc1ccccn1 (stereo not given),composite z-score,[1],-0.453
same,z-score,[2],-0.0716 (inactive)
same,z-score,[3],0.917 (inactive)
same,z-score,[4],0.346 (inactive)
same,composite z-score,[5],0.307
same,z-score,[6],-0.562 (inactive)
same,composite z-score,[7],-0.0218
same,composite z-score,[8],0.241
same,composite z-score,[9],-0.432
same,composite z-score,[10],-0.0355
same,composite z-score,[11],-0.0076
same,composite z-score,[12],0.0152
same,composite z-score,[13],0.14
same,z-score,[14],1.34 (inactive)
same,composite z-score,[15],0.32
same,composite z-score,[16],-0.34
same,composite z-score,[17],0.633
same,composite z-score,[18],-0.0907
same,composite z-score,[19],0.328
same,composite z-score,[20],0.854
CCCC[C@H]1OB(O)C[C@H]2C1=C(COc1ccccc1)C[C@H]1C(=O)C=CC(=O)[C@H]12,composite z-score,[1],1.07
same,z-score,[2],0.426 (inactive)
same,z-score,[3],-3.31 (inactive)
same,z-score,[4],-0.241 (inactive)
same,composite z-score,[5],0.258
same,z-score,[6],1.78 (inactive)
same,composite z-score,[7],-0.377
same,composite z-score,[8],0.592
same,composite z-score,[9],1.03
same,composite z-score,[10],-0.0007
same,composite z-score,[11],0.268
same,composite z-score,[12],1.07
same,composite z-score,[13],-0.56
same,z-score,[14],-0.171 (inactive)
same,composite z-score,[15],0.638
same,composite z-score,[16],0.474
same,composite z-score,[17],0.286
same,composite z-score,[18],1.02
same,composite z-score,[19],0.966
same,composite z-score,[20],0.825
COC(=O)[C@@]1(Cc2ccc(OC)cc2)[C@H]2c3cc(C(=O)N4CCCC4)n(Cc4ccc(C(F)(F)F)nc4)c3C[C@H]2CN1C(=O)c1ccccc1,composite z-score,[1],0.0861
same,z-score,[2],-0.361 (inactive)
same,z-score,[3],-0.138 (inactive)
same,z-score,[4],-0.707 (inactive)
same,composite z-score,[5],1.05
same,z-score,[6],-1.1 (inactive)
same,composite z-score,[7],0.248
same,composite z-score,[8],0.113
same,composite z-score,[9],0.269
same,composite z-score,[10],0.131
same,composite z-score,[11],1.27
same,composite z-score,[12],0.0202
same,composite z-score,[13],0.872
same,z-score,[14],-4.53 (inactive)
same,composite z-score,[15],0.69
same,composite z-score,[16],-0.478
same,composite z-score,[17],0.282
same,composite z-score,[18],0.11
same,composite z-score,[19],-0.301
same,composite z-score,[20],0.918
COCCCNC(=O)[C@@H]1c2ccccc2C(=O)N(Cc2ccc(OC(F)(F)F)cc2)[C@H]1c1ccc(CO)cc1,composite z-score,[1],1.34
same,z-score,[2],-0.975 (inactive)
same,z-score,[3],-0.153 (inactive)
same,z-score,[4],-0.97 (inactive)
same,composite z-score,[5],2.36
same,z-score,[6],-0.518 (inactive)
same,composite z-score,[7],-0.0687
same,composite z-score,[8],0.489
same,composite z-score,[9],0.554
same,composite z-score,[10],-0.0949
same,composite z-score,[11],0.499
same,composite z-score,[12],0.21
same,composite z-score,[13],0.215
same,z-score,[14],0.0366 (inactive)
same,composite z-score,[15],0.393
same,composite z-score,[16],0.723
same,composite z-score,[17],0.0725
same,composite z-score,[18],0.481
same,composite z-score,[19],0.743
same,composite z-score,[20],0.639
C=C(COC)C(=O)CC[C@H](OC(=O)c1cccnc1)c1ccc(OCCO)cc1,composite z-score,[1],1.52
same,z-score,[2],-0.191 (inactive)
same,z-score,[3],-1.48 (inactive)
same,z-score,[4],0.535 (inactive)
same,composite z-score,[5],1.48
same,z-score,[6],0.105 (inactive)
same,composite z-score,[7],-0.155
same,composite z-score,[8],1.22
same,composite z-score,[9],0.78
same,composite z-score,[10],-0.113
same,composite z-score,[11],0.745
same,composite z-score,[12],-0.163
same,composite z-score,[13],-0.139
same,z-score,[14],-0.319 (inactive)
same,composite z-score,[15],1.08
same,composite z-score,[16],0.538
same,composite z-score,[17],0.163
same,composite z-score,[18],1.03
same,composite z-score,[19],0.624
same,composite z-score,[20],0.472
COc1ccc([Si](C)(C)[C@@H]2[C@@H](CC(=O)N3Cc4ccccc4C[C@H]3CO)O[C@]3(C(=O)N(Cc4ccc(N5CCOC5=O)cc4)c4ccccc43)[C@H]2C)cc1,composite z-score,[1],1.57
same,z-score,[2],-0.631 (inactive)
same,z-score,[3],0.693 (inactive)
same,z-score,[4],3.78 (inactive)
same,composite z-score,[5],1.56
same,z-score,[6],1.36 (inactive)
same,composite z-score,[7],-0.133
same,composite z-score,[8],1.55
same,composite z-score,[9],1.13
same,composite z-score,[10],-0.0947
same,composite z-score,[11],1.09
same,composite z-score,[12],-0.115
same,composite z-score,[13],-0.271
same,z-score,[14],-1.36 (inactive)
same,composite z-score,[15],0.723
same,composite z-score,[16],0.969
same,composite z-score,[17],0.916
same,composite z-score,[18],1.24
same,composite z-score,[19],0.945
same,composite z-score,[20],1.03
COC(=O)[C@@]1(Cc2ccccc2)[C@H]2c3cc(C(=O)N(C)C)n(Cc4ccc(S(C)(=O)=O)cc4)c3C[C@H]2CN1C(=O)c1ccccc1,composite z-score,[1],-0.541
same,z-score,[2],0.407 (inactive)
same,z-score,[3],0.279 (inactive)
same,z-score,[4],0.654 (inactive)
same,composite z-score,[5],3.51
same,z-score,[6],-1.59 (inactive)
same,composite z-score,[7],0.384
same,composite z-score,[8],-0.415
same,composite z-score,[9],1.11
same,composite z-score,[10],0.211
same,composite z-score,[11],0.308
same,composite z-score,[12],1.1
same,composite z-score,[13],1.22
same,z-score,[14],0.376 (inactive)
same,composite z-score,[15],0.648
same,composite z-score,[16],0.0903
same,composite z-score,[17],-0.366
same,composite z-score,[18],-0.0624
same,composite z-score,[19],-0.618
same,composite z-score,[20],0.749
